This is part of a sample that, as a whole, favours compounds with a hit. Of some 83,000 tested, about 20% had one in any assay.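 Note: values are percent growth. 100 is the growth of untreated cells, values between 100 and 0 indicate rising inhibition; between -100 and 0 indicates cell death.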 A number with no mark means an inactive call. Active and inactive are the calls of the source. The calls were made as follows: active = growth percent below 10; inactive = the rest.
System: NCI-H522 lung
Assay: NCI-60 one-dose screen, 48 h (100 = growth as untreated, 0 = no growth, -100 = all killed)
Conditions: 10 µM

SMILES	growth
Cn1cnc([N+](=O)[O-])c1/C=C1\Oc2ccc(Cl)cc2C1=O	52.8%
CCOC(=S)Sc1ccc([N+](=O)[O-])cc1[N+](=O)[O-]	-1.29% (active)
NC(N)=NS(=O)(=O)c1ccc(Nc2ccc3nnc(-c4ccncc4)n3n2)cc1	-57.2% (active)
N#C/C(=C\N1C(=O)/C(=C/c2cccc([N+](=O)[O-])c2)SC1=S)c1nc2ccccc2s1	57.8%
CC(=O)Nc1ccc(Sc2ccc(NC(C)=O)cc2)cc1	75.7%
O=C(CCl)N1c2ccccc2Sc2ccc3ccccc3c21	-81.1% (active)
Cc1ccc(Cl)cc1Nc1nc(C(F)(F)F)ccc1C(=O)N/N=C/c1c(Cl)cccc1Cl	-16.7% (active)
COc1ccc(C2C=C(c3ccc(Cl)c(Cl)c3)N=C3SC(C)=CN32)cc1OC (configuration not stated)	57.9%
CCn1nc(-c2ccccn2)c2cccnc2c1=S	70.5%
C=C[C@]1(C)C=C2C(=O)[C@@]3(O)OC(=O)[C@@]4(CCCC(C)(C)[C@H]34)[C@@]2(O)CC1	-71.7% (active)
CCN(CC)CCCOC(=O)Nc1ccccc1Cl	102%
O=S(=O)(NC1c2ccccc2Oc2ccccc21)c1cc(Cl)ccc1Cl	29.5%
N#Cc1ccc(-n2cnc(NC(=O)[C@H]3CCN(C#N)C3)c2)cc1	-37.8% (active)
CC(=O)n1nc(C(=O)OC(C)(C)C)c2cc(F)c(F)cc21	83.2%
O=C1CC[C@@H](C(=O)N[C@H]2CSSC[C@@H](C(=O)NCCc3ccccc3)NC(=O)[C@H](Cc3ccccc3)NC(=O)[C@@H]3CCCN3C(=O)[C@@H]3CCCN3C2=O)N1	96.2%
CCc1c(C(=O)NCc2c(O)ccc3cccc(O)c23)[nH]c(C)c1C(C)=O	11.4%
CS(=O)(=O)Nc1ccc(OCc2nnc(-c3ccc(Cl)cc3)o2)c(F)c1	94.8%
COc1ccc(-c2nc(-c3nc4ccc(OC)cc4[nH]3)c3ccccn23)cc1	62.8%
CC(C)c1ncc(CO)n1Cc1c(Cl)cccc1Cl	94.4%
NC1CCC(Nc2nc(NCc3ccc(-c4ccco4)nc3)c3ncn(C4CCCC4)c3n2)CC1 (configuration not stated)	-70.6% (active)
c1ccc(C2CCCCC2)c(OCCCCCN2CCNCC2)c1	60.8%
N#Cc1c(-c2ccccc2)nc(SCC(=O)N2CCOCC2)[nH]c1=O	83.6%
Cc1cn(C(=O)/C(Cl)=C(/Cl)C(=O)O)c2ccccc12	110%
C=CCNCCCN1C(=O)c2ccc3c4c(ccc(c24)C1=O)C(=O)N(CCCNCC=C)C3=O	-77.3% (active)

System: A549/ATCC NSCLC
Assay: as above
Conditions: 10 µM

SMILES	growth
O=[N+]([O-])C1CC2C=CC1C2 (configuration not stated)	92.3%
COc1ccc(C2CC(c3ccc(-c4ccccc4)cc3)=NN2c2ccc(S(N)(=O)=O)cc2)cc1 (configuration not stated)	47.3%
O=C(Nc1cccc(F)c1)Nc1cccc(Cl)c1	74.7%
COc1cc(/C=C2\C(=O)Nc3cc(C)c(O)cc32)cc(OC)c1OC	50.1%
COC(=O)c1ccc(Cn2ccc(=O)[nH]c2=O)cc1	105%
Nc1nc2c(ncn2C2OC3COP(=O)(O)OC4C(COP(=O)(O)OC2C3O)OC(n2cnc3c(N)ncnc32)C4O)c(=O)[nH]1 (configuration not stated)	109%
COc1cccc(C(=O)NNc2nc(N3CCN(C4CCCCC4)CC3)nc(N3CCN(C(c4ccccc4)c4ccccc4)CC3)n2)c1	35.8%
O=C(CCCC(=O)N/N=C/c1cc(Cl)ccc1O)N/N=C\c1cc(Cl)ccc1O	29.5%
COc1ccc2nc(/C=C/c3ccc(N(C)C)cc3)sc2c1	105%
O=c1cc(CSc2nnc(-c3ccccc3)n2-c2ccc(F)cc2)c2ccc3ccccc3c2o1	99.2%
O=C(O)CCCCSCCCCC(=O)O	90.9%
C#C[C@]1(O)CC[C@H]2[C@@H]3CC[C@H]4CC(F)(F)CC[C@]4(C)[C@H]3CC[C@@]21C	77.2%
O=C(OCC1OC(n2cc(C(F)(F)F)c(=O)[nH]c2=O)CC1OC(=O)c1ccc([N+](=O)[O-])cc1)c1ccc([N+](=O)[O-])cc1 (configuration not stated)	69.6%
COC(=O)c1cnc2c(c1)Oc1ccc(Cl)cc1-c1cc(C)nn1-2	59.2%
Cn1cnc([N+](=O)[O-])c1/C=C1\Oc2ccc(Cl)cc2C1=O	98.4%
CCOC(=S)Sc1ccc([N+](=O)[O-])cc1[N+](=O)[O-]	83.2%
NC(N)=NS(=O)(=O)c1ccc(Nc2ccc3nnc(-c4ccncc4)n3n2)cc1	108%
N#C/C(=C\N1C(=O)/C(=C/c2cccc([N+](=O)[O-])c2)SC1=S)c1nc2ccccc2s1	70%
CC(=O)Nc1ccc(Sc2ccc(NC(C)=O)cc2)cc1	80%

SMILES	growth
O=C(CCl)N1c2ccccc2Sc2ccc3ccccc3c21	38%
Cc1ccc(Cl)cc1Nc1nc(C(F)(F)F)ccc1C(=O)N/N=C/c1c(Cl)cccc1Cl	-9.23% (active)
COc1ccc(C2C=C(c3ccc(Cl)c(Cl)c3)N=C3SC(C)=CN32)cc1OC (configuration not stated)	58.6%
CCn1nc(-c2ccccn2)c2cccnc2c1=S	44.8%
C=C[C@]1(C)C=C2C(=O)[C@@]3(O)OC(=O)[C@@]4(CCCC(C)(C)[C@H]34)[C@@]2(O)CC1	-66.6% (active)
CCN(CC)CCCOC(=O)Nc1ccccc1Cl	107%
O=S(=O)(NC1c2ccccc2Oc2ccccc21)c1cc(Cl)ccc1Cl	97.1%
N#Cc1ccc(-n2cnc(NC(=O)[C@H]3CCN(C#N)C3)c2)cc1	23.8%
CC(=O)n1nc(C(=O)OC(C)(C)C)c2cc(F)c(F)cc21	95.9%
O=C1CC[C@@H](C(=O)N[C@H]2CSSC[C@@H](C(=O)NCCc3ccccc3)NC(=O)[C@H](Cc3ccccc3)NC(=O)[C@@H]3CCCN3C(=O)[C@@H]3CCCN3C2=O)N1	86.2%
CCc1c(C(=O)NCc2c(O)ccc3cccc(O)c23)[nH]c(C)c1C(C)=O	27.3%
CS(=O)(=O)Nc1ccc(OCc2nnc(-c3ccc(Cl)cc3)o2)c(F)c1	90.2%
COc1ccc(-c2nc(-c3nc4ccc(OC)cc4[nH]3)c3ccccn23)cc1	48%
CC(C)c1ncc(CO)n1Cc1c(Cl)cccc1Cl	102%
NC1CCC(Nc2nc(NCc3ccc(-c4ccco4)nc3)c3ncn(C4CCCC4)c3n2)CC1 (configuration not stated)	3.69% (active)
c1ccc(C2CCCCC2)c(OCCCCCN2CCNCC2)c1	53%
N#Cc1c(-c2ccccc2)nc(SCC(=O)N2CCOCC2)[nH]c1=O	101%
Cc1cn(C(=O)/C(Cl)=C(/Cl)C(=O)O)c2ccccc12	111%
C=CCNCCCN1C(=O)c2ccc3c4c(ccc(c24)C1=O)C(=O)N(CCCNCC=C)C3=O	-73.6% (active)

From PubChem BioAssay (NCI)
